aDG glyco act = alpha-DG glycosylation activation; Pro5-aDG cells, alpha-DG glycosylation AlphaScreen (IIH6); 0% Pro5, 100% B10-LARGE cell signal; activation, % at 10 µM; 360,000 tested, 0.22% active; AID 624168;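 active = activation of at least 8% versus controls, or a plate z-score of at least 8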;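 note: Pro5 are CHO cells carrying HIG-tagged alpha-DG that lacks glycosylation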
TAG inh = inhibitors of triacylglycerol accumulation; inhibition, % at 12.5 µM; AID 651582; 230,000 tested, 0.66% active; H9c2 cells, Nile Red lipid (TAG) fluorescence; cells loaded with 200 µM oleic acid;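 active = pattern-corrected inhibition of lipid staining of at least 50% with the nuclear-stain viability signal not falling by more than 50%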;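 note: 0% = DMSO wells and 100% = triacsin C control wells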
FAS TE block = blocks the thioesterase domain of human fatty acid synthase | P49327 | recombinant FAS-TE, OMFH fluorogenic substrate, fluorescence endpoint | inhibition, % at 15 µM | 360,000 tested, 0.67% active | AID 602261;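 active = compounds whose normalised, plate-corrected inhibition of enzyme fluorescence in the single-dose primary screen is 50% or more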;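 note: 0% = DMSO with enzyme and 100% = substrate without enzyme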
Target sequence (P49327 whole entry, looked up, the tested form may be a part): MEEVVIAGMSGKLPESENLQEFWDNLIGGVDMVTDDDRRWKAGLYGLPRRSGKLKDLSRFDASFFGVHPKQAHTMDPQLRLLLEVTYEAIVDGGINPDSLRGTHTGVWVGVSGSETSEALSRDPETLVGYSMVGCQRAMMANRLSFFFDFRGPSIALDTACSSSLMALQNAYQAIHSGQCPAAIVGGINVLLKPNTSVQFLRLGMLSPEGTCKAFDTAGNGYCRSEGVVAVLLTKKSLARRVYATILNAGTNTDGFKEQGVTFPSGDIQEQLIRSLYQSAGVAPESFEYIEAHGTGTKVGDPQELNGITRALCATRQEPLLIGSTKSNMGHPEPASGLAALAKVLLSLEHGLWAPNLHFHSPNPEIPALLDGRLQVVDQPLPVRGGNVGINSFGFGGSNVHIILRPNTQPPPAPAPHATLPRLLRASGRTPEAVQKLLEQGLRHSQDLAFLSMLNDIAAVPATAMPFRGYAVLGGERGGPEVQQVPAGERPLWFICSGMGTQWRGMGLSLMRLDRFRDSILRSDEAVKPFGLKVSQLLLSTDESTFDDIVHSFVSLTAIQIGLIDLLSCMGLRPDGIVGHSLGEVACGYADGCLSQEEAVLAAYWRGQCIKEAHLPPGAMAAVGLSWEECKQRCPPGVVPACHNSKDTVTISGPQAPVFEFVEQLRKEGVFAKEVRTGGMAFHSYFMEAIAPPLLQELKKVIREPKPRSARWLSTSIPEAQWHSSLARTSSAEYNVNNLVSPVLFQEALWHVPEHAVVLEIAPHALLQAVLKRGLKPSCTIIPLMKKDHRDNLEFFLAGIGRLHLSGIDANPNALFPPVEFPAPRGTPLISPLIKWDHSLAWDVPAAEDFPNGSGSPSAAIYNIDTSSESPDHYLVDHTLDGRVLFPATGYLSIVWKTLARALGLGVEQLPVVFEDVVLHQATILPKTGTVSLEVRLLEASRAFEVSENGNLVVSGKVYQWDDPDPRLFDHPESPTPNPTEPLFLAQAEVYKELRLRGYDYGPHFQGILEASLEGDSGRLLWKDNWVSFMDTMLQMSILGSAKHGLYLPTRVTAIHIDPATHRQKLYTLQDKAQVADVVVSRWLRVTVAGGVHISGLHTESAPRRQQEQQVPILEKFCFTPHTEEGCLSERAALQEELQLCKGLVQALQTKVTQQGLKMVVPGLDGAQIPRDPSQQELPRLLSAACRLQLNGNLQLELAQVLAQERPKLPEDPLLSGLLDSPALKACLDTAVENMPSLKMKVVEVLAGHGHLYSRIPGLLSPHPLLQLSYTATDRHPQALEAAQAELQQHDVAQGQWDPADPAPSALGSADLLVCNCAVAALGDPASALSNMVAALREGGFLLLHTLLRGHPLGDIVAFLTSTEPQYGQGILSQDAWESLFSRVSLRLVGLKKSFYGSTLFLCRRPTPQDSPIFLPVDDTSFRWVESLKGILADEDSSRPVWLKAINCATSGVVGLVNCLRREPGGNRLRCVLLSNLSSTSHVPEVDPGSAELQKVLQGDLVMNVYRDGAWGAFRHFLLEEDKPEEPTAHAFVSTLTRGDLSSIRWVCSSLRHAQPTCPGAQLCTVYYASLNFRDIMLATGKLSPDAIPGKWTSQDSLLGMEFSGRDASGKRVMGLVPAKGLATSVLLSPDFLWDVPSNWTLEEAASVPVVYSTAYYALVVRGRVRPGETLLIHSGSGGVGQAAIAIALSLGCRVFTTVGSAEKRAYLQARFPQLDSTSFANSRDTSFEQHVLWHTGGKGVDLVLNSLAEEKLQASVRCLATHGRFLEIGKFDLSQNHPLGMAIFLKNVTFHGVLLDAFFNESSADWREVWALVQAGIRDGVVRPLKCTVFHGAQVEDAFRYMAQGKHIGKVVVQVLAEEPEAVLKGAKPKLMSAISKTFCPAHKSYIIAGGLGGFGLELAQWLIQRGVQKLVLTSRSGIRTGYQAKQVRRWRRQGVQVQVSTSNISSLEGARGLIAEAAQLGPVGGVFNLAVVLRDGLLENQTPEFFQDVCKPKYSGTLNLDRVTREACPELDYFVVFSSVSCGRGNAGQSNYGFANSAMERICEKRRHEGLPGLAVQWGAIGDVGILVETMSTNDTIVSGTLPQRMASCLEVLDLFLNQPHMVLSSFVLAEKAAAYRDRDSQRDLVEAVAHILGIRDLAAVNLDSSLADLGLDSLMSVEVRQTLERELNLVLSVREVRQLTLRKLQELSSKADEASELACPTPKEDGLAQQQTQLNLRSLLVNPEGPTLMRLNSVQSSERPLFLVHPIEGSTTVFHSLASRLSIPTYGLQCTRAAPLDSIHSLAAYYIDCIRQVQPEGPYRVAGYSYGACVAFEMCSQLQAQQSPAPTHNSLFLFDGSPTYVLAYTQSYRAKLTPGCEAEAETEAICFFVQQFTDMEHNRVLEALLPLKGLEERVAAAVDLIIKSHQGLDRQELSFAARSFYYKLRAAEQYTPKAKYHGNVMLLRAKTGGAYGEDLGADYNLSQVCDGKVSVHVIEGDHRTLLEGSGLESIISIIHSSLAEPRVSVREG
MIN6 prolif = induces beta-cell replication in MIN6 cells | proliferation, % at 10 µM | 330,000 tested, 0.29% active | MIN6 cells proliferation, ATPlite luminescence, 48 h; cells starved in 0.2% serum; 100% = growth in 10% serum;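 active = compounds whose signal lies at least 3.5 SD above the mean of all wells on their plate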;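 note: 0% = DMSO-treated cells in low-serum medium and 100% = 10% serum control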
Cardio protect = protects H9c2 cardiomyocytes from peroxide injury; AID 588492; protection from H2O2 cell death, % at 20 µM; H2O2 injury protection, ATPLite, 2 h; 360,000 tested, 0.63% active;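 active = compounds giving at least 50% protection of heart cells from peroxide-induced death in the single-dose screen, raw or plate-pattern-corrected value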;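 note: 0% = DMSO wells with peroxide and 100% = DMSO wells without peroxide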
Calpain2 inh = calpain II (pig) inhibition; purified calpain II, fluorogenic peptide substrate, 30 min; inhibition, % at 16 µM; 220,000 tested, 0.37% active; AID 1236;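 active = inhibition above about 50%, limit read from the data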
Starred values were filed as active, the others as inactive; . = no result given. Most compounds without a hit are left out; they make up all but 2.3% or so of the library.

SMILES	aDG glyco act	TAG inh	FAS TE block	MIN6 prolif	Cardio protect	Calpain2 inh
COc1ccc2[nH]c(=O)c(CN(Cc3ccco3)Cc3nnnn3Cc3ccccc3)cc2c1	0.6	.	0.1	-0.7	66.0*	-40.0
CC1(C)Cc2c(sc3c2c(=O)n(-c2cccc(Cl)c2)c(=O)n3CC(N)=O)CO1	0.2	14.4	-4.7	-4.1	0.2	-18.9
CN1CCN(c2nc3cc(N4CCOCC4)ccc3s2)CC1	0.7	23.6	-6.8	.	-6.2	.
Cc1ccc(CNC(=O)c2ccc3c(=O)n(CC4CCCO4)c(=S)[nH]c3c2)cc1 (centres undefined)	-0.2	.	-2.1	-2.9	0.2	81.5*
C/C(=N\NC(=O)COc1ccc(C#N)cc1)c1ccccc1OC(F)F	3.8	.	-1.7	6.9*	5.2	14.5
Cc1c(Cl)cnc(NC(=O)COC(=O)[C@@H](NC(=O)c2ccco2)C(C)C)c1Cl	0.2	-34.9	2.6	-3.4	-2.4	.
COc1cc(-c2cc(NC(C)=O)c3ncc(-c4ccccc4)n3c2)cc(OC)c1OC	-0.4	5.7	12.2	.	70.2*	.
Cc1ccc(-c2csc(N3CCC[C@@H]3C(=O)NCCn3c(-c4ccncc4)nc4ccccc43)n2)cc1	1.5	33.1	-2.8	-0.2	69.2*	.
Cn1c(=O)n(CCc2ccccc2)c(=O)c2c1nc1n2CCCN1Cc1ccccc1	0.3	-216.6	18.0	-4.1	116.5*	23.6
COc1ccc(-c2cc(NC=O)c3ncc(-c4cccc(C(F)(F)F)c4)n3c2)cc1OC	-0.2	3.8	14.6	.	17.4	.
Cc1ccc(NS(=O)(=O)c2cc(C(=O)NCCSC3CCCCC3)ccc2C)cc1	0.3	.	24.1	-5.6	-8.5	56.5*
Cc1ccc2oc(-c3ccc(NC(=O)CC(C)C)cc3)nc2c1	0.0	.	0.0	-3.1	-13.4	-24.9
CCCc1cc(=O)[nH]c(SCC(=O)N(CCC#N)c2ccc3c(c2)OCCO3)n1	0.0	-14.0	-5.2	-2.5	5.8	.
COc1cc(/C=C2/N=C(c3ccccc3)OC2=O)c(F)cc1OCc1ccccc1	0.2	-7.7	12.7	-8.6	0.4	.
CCOc1ccccc1CN1C(=O)NC2(CCCCCC2)C1=O	0.0	.	-1.4	-0.1	-3.0	.
Oc1ccc(N=Nc2ccc3c(c2)OCCO3)c2ncccc12	-0.8	78.5*	5.0	-7.4	12.3	-11.8
O=S(=O)(c1ccccc1)c1cnc(-c2ccccc2)nc1N1CCCC1	0.4	20.5	13.0	1.4	-12.3	38.9
Oc1c(Br)cc(Br)cc1C=Nc1ccc2[nH]ncc2c1	-0.1	1.7	-7.5	-4.8	34.8	-53.6
CC1CCCCN1Cc1cnc(Cl)s1 (centres undefined)	-0.3	-18.4	-10.7	-1.0	1.8	58.5*
CN(C(=O)c1ccc(NC(=O)Cc2ccc(NC(=O)C3CCCN(C(=O)c4ccccc4)C3)cc2)cc1)C1CCCC1 (centres undefined)	0.0	0.5	-7.3	.	-6.3	.
O=C(COc1ccc([N+](=O)[O-])cc1)N(Cc1ccccc1)Cc1ccccc1	0.6	.	35.8	0.0	-6.4	22.3
CCN1C(=O)[C@H]2[C@@H](c3ccc(C)cc3)N3C(=O)N(c4cccc(F)c4)C(=O)[C@@]3(Cc3ccc(Cl)cc3)[C@H]2C1=O	0.2	.	44.0	-2.4	2.8	.
C=CCN1CCc2c(cc(O)c(O)c2Br)[C@@H](c2ccccc2)C1	-0.1	-4.6	-5.6	-8.3	59.5*	.
CN(C)c1ccc(C(C(=O)NC2CCCCC2)N(Cc2ccco2)C(=O)c2snc(C(N)=O)c2N)cc1 (centres undefined)	-0.4	.	15.8	-2.9	52.8*	.
COc1cccc(COc2nc3c(c(=O)n(C)c(=O)n3C)n2C)c1	0.5	-30.2	1.4	1.8	7.4	76.0*
SMILES	aDG glyco act	TAG inh	FAS TE block	MIN6 prolif	Cardio protect	Calpain2 inh
O=C(O)CC(C(=O)O)C(c1ccccc1)c1ccccc1 (centres undefined)	0.0	-1.0	-5.4	.	2.0	.
O=c1c2c3nc4ccccc4nc3n(-c3ccc4c(c3)OCCO4)c2ncn1C1CCCC1	-0.1	64.1*	36.8	-0.6	-20.0	.
c1cnc2c(c1)ccc1cccnc12	2.2	-2.7	-3.5	-4.2	59.5*	1.4
O=C(NCc1ccncc1)[C@@H]1CCCN1C(=O)[C@@H]1CCCN1C(=O)c1c(F)cccc1F	-0.2	.	-8.4	.	.	.
CCN(Cc1cnn(C)c1)Cc1nc(C(c2ccccc2)c2ccccc2)no1	-0.1	1.9	1.2	-3.8	-1.6	16.7
Cc1cc(N(C)/N=C/c2ccccc2O)nc(-c2ccccc2O)n1	-0.4	19.2	12.8	-1.4	50.2*	-86.8
CC(=O)Nc1cc(-c2ccc(C(=O)NC3CC3)cc2)cn2c(-c3cccc(C(C)=O)c3)cnc12	-0.1	5.2	2.7	.	50.4*	.
Cn1nc(C(C)(C)C)cc1C(=O)NCc1ccc(N2CCCC2=O)cc1	4.7*	.	-8.4	-5.5	-22.7	-6.6
O=C1CSC(=S)N1Cc1ccccc1	0.6	-12.6	5.5	.	-0.8	.
S=C(NCc1ccc(Cl)cc1)NC1CCN(Cc2ccccc2)CC1	4.0	-18.3	-2.3	-4.9	-12.1	54.0*
CCCCCCCCCCCCCCCC[N+](C)(C)CCl	0.7	65.5*	-81.5	.	-19.8	.
COc1ccccc1NC(=O)CSc1ccc2nnc(-c3ccc(C)cc3)n2n1	0.0	-8.1	-0.3	0.4	69.2*	-0.9
COc1ccc(CNC(=O)COC(=O)CN2C(=O)COc3ccccc32)cc1	0.2	-2.3	-7.3	-0.6	-1.0	.
S=C(NCCCN1CCOCC1)N1CCN(c2cccc(Cl)c2)CC1	0.1	.	-4.3	-4.2	13.0	.
CCCCCCCCCCCCCCCC[N+](C)(C)CC	1.5	8.8	-55.5	-8.2	-41.1	.
CC(=O)NC(c1ccccc1)c1nc(-c2cccc(C#N)c2)cs1 (centres undefined)	0.0	-7.3	13.4	.	-1.0	.
C=CCOc1ccc(/C=C/C(=O)OCC(=O)N(C)CC(=O)Nc2ccccc2Cl)cc1	0.3	-1.8	8.1	-3.5	-10.1	.
CCCCNc1ccc2c(c1)C1CC2CCN1C(=O)OCc1ccccc1 (centres undefined)	-0.2	-5.5	18.5	.	-8.4	.
CCN(C[C@H]1N[C@@](CC)(C(=O)OC)[C@H]2C(=O)N(Cc3ccccc3)C(=O)[C@@H]12)S(=O)(=O)c1ccc(F)cc1	0.0	3.1	9.7	-2.3	58.9*	.
COc1ccc(C(=O)Nc2cccc(NC(=O)c3ccc(OC)c(OC)c3)n2)cc1OC	-0.4	15.6	1.6	-4.2	53.5*	.
O=C(Nc1ccc(-c2nc3ncccc3o2)cc1)c1ccc(Br)o1	0.8	69.2*	-8.8	-0.3	11.3	-46.6

Screening results: PubChem, several laboratories
